Data from PubChem BioAssay AID488854 (National Center for Advancing Translational Sciences (NCATS), 2010).
Records with an inconclusive call do not appear. Values without a mark were called inactive. Calls of active or inactive are those of the source. The call rests on the fitted dose curve; in most records, active means well fitted activation curve with a large enough effect; inconclusive means small, poorly fitted or top-dose-only effect; inactive means no such curve, though single readings can be large or run the other way.

Biological target: Lysosomal acid glucosylceramidase (Homo sapiens) (UniProt P04062)
Sequence (P04062 whole entry N409S): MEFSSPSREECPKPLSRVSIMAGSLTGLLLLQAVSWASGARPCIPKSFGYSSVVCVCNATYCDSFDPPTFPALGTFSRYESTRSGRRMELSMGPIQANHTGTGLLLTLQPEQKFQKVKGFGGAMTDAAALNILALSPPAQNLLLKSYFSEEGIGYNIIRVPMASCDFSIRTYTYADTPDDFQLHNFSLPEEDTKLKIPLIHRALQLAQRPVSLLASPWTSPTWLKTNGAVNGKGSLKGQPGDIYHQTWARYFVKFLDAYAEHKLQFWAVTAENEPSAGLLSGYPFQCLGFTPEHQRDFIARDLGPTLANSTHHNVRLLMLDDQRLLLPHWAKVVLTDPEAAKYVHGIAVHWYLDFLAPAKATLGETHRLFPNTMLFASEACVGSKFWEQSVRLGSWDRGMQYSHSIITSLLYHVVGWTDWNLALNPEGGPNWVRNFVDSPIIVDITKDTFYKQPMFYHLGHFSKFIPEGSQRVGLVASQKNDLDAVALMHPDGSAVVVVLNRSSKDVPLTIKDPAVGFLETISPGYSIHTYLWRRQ
Experiment: qHTS Assay for Inhibitors and Activators of N370S glucocerebrosidase as a Potential Chaperone Treatment of Gaucher Disease: Confirmation for Probe SAR
Settings: N370S GC spleen homogenate, 4MU-glucoside fluorescence; series mostly up to 57.5 µM; activity change, positive = activation: at the top concentration
Source text: NIH Chemical Genomics Center [NCGC] NIH Molecular Libraries Probe Production Centers Network [MLPCN] MLPCN Grant: MH086442-01 Assay Submitter (PI): Wei Zheng Glucocerebrosidase (GC) catalyzes the hydrolysis of beta-glucocerebroside to glucose and ceramide in lysosomes. Mutations in the glucocerebrosidase gene result in Gaucher disease, an autosomal recessive lysosomal storage disorder. Many of the mutations encountered in patients with Gaucher disease are missense alterations that may cause misfolding, decreased stability and/or mistrafficking of this lysosomal protein. […] These inhibitors include iminosugar analogs and three non-iminosugar inhibitors identified from a previous HTS of 62,000 compounds with the wild type recombinant enzyme. However, the enhancement of enzyme activity by the chaperone action of an enzyme inhibitor must be balanced against the direct inhibition of the enzyme. An enzyme activator could also function as a chaperone by binding to the enzyme and helping to correct its misfolding and mistrafficking. While activators for GC have not yet been identified, they may have better therapeutic potential than inhibitors. Therefore the discovery and development of chemical activators may provide a new strategy for the chaperone therapy. We have optimized a new assay using N370S mutant GC derived from the spleen of a Gaucher patient. […] In addition, the MLPCN compound library has expanded, which increases the chance of finding new and better probes.
NCGC Assay Protocol Summary: This is a fluorogenic enzyme assay with 4-methylumbelliferyl-beta-D-glucopyranoside as the substrate and N370S glucocerebrosidase from human spleen homogenate as the enzyme preparation. Upon the hydrolysis of this fluorogenic substrate, the resulting product, […] which can be detected by a standard fluorescence plate reader. Data were normalized to the controls for basal activity (without enzyme) and 100% activity (with enzyme). The AC50 values were determined from concentration-response data modeled with the standard Hill equation. Assay buffer: 50 mM citric acid (titrated with potassium phosphate to pH 5.0), 100 mM potassium chloride, 10 mM sodium chloride, 1 mM magnesium chloride, 0.01% Tween-20. 1536-well assay protocol: (1) Add 2 ul/well of spleen homogenate (27 ug final) (2) Add 23 nL compounds in DMSO solution. The final titration was 0.5 nM to 58 uM. (3) Add 2 ul of substrate (1 mM final) (4) Incubate at 37C for 40 min. (5) Add 2 ul stop solution (1M NaOH and 1M Glycine mixture, pH 10) (6) Detect the assay plate in a ViewLux plate reader (PerkinElmer) with Ex=365 nm and Em=440nm. Keywords: Glucocerebrosidase, beta-glucosidase, Gaucher Disease, pharmacological chaperone, chaperone therapy, high throughput screening, glucocerebrosidase inhibitor, MLSMR, MLSCN, NIH Roadmap, qHTS and NCGC

Compound | activity change, positive = activation | Potency
CC(=O)Nc1ccc(NC(=O)c2cnn3c(C)cc(C)nc23)cc1 | -1.46% | 
O=C(Nc1ccc2c(c1)CCC2)c1cnn2c1NC(=C1CC1)C=C2C(F)F |  | 3.98 µM (active)
Cc1cc(C)n2ncc(C(=O)Nc3ccccc3Sc3ccccc3)c2n1 |  | 18.3 µM (active)
Cc1cc(C)n2ncc(C(=O)Nc3cccc(C(F)(F)F)c3)c2n1 |  | 6.51 µM (active)
CC(=O)Nc1ccccc1NC(=O)c1cnn2c(C)cc(C)nc12 | 22.1% | 
COc1ccc(NC(=O)c2cnn3c(-c4ccccc4)cc(C)nc23)cc1 | 18.3% | 
COc1ccc(NC(=O)c2cnn3c(C)cc(C)nc23)cc1F |  | 0.819 µM (active)
Cc1ccc(NC(=O)c2cnn3c(C)cc(C)nc23)c(C)c1 |  | 10.3 µM (active)
Cc1cc(C)n2ncc(C(=O)Nc3cc(Cl)cc(Cl)c3)c2n1 |  | 25.9 µM (active)
OC[C@H]1CNC[C@@H](O)[C@@H]1O | -96.6% | 
COc1ccc(NC(=O)c2cnn3c(C)cc(C)nc23)cc1Cl |  | 2.06 µM (active)
CCCCN(CCCNC(=S)NCCCc1cnc[nH]1)c1ccc(Br)cn1 | -105% | 
O=C(NC1CCCCC1)c1cnn2c1NC(=C1CC1)C=C2C(F)F |  | 12.6 µM (active)
Cc1cccc(NC(=O)c2cnn3c(C)cc(C)nc23)c1 |  | 3.66 µM (active)
C#Cc1ccc(NC(=O)c2cnn3c(C)cc(C)nc23)cc1 |  | 0.366 µM (active)
Cc1cc(-c2ccccc2)n2ncc(C(=O)Nc3ccc(Cl)c(Cl)c3)c2n1 | 26.4% | 
Cc1cc(-c2ccccc2)nc2c(C(=O)Nc3ccc4c(c3)CCC4)cnn12 |  | 8.19 µM (active)
O=C(Nc1ccccc1Sc1ccccc1)c1cnn2c1NC(=C1CC1)C=C2C(F)F |  | 4.61 µM (active)
Cc1cc(C)n2ncc(C(=O)Nc3ccc(Br)cc3)c2n1 |  | 2.31 µM (active)
Cc1cc(C)n2ncc(C(=O)Nc3ccc(C)c(C)c3)c2n1 |  | 1.46 µM (active)

Compound | activity change, positive = activation | Potency
Cc1ccc(NC(=O)c2cnn3c(C)cc(C)nc23)cc1 |  | 3.26 µM (active)
Cc1cc(C)n2ncc(C(=O)N3CCCC3)c2n1 | 2.99% | 
CCc1ccc(NC(=O)c2cnn3c(C)cc(-c4ccccc4)nc23)cc1 |  | 13 µM (active)
Cc1cc(C)n2ncc(C(=O)NCc3ccccc3)c2n1 |  | 32.6 µM (active)
Cc1cc(C)n2ncc(C(=O)NCC(C)C)c2n1 |  | 25.9 µM (active)
Cc1cc(C)n2ncc(C(=O)NC3CCCCC3)c2n1 |  | 13 µM (active)
Cc1cc(-c2ccccc2)nc2c(C(=O)Nc3ccc(Cl)c(Cl)c3)cnn12 |  | 6.51 µM (active)
COc1ccc(NC(=O)c2cnn3c(C)cc(C)nc23)cc1 |  | 6.51 µM (active)
CNC(=O)c1cnn2c(C)cc(C)nc12 | 21.2% | 
Cc1cc(C)n2ncc(C(=O)Nc3ccc4c(c3)OCO4)c2n1 |  | 6.51 µM (active)
Cc1cc(C)n2ncc(C(=O)NCc3ccco3)c2n1 |  | 41.1 µM (active)
Cc1cc(C)n2ncc(C(=O)Nc3cccc(C#N)c3)c2n1 | 5.97% [at 19 µM] | 
Cc1cc(C)n2ncc(C(=O)Nc3ccc4c(c3)CCC4)c2n1 |  | 3.26 µM (active)
Cc1cc(C)n2ncc(C(=O)Nc3ccc(C(F)(F)F)cc3)c2n1 |  | 2.06 µM (active)
CCc1ccc(NC(=O)c2cnn3c(C)cc(C)nc23)cc1 |  | 4.11 µM (active)
Cc1cc(C)n2ncc(C(=O)Nc3ccncc3)c2n1 | -4.5% | 
Cc1cc(C)n2ncc(C(=O)NC(C)C)c2n1 | 28.6% | 
Cc1cc(C)n2ncc(C(=O)Nc3ccc4c(c3)OCCO4)c2n1 |  | 5.8 µM (active)
CC(=O)c1cccc(NC(=O)c2cnn3c(C)cc(C)nc23)c1 |  | 25.9 µM (active)
O=C(Nc1ccccc1Sc1ccccc1)c1cnn2c1NC(=C1CC1)C=C2C(F)(F)F |  | 14.1 µM (active)
